ClpP mod: qHTS Assay for Activators of ClpP. ATP-dependent Clp protease proteolytic subunit (Bacillus subtilis (strain 168)), P80244. purified B. subtilis ClpP, FRET peptide cleavage, 20 min. Potency, µM (titrated, usually from 57.5 µM). 1.9% of 340,000 active; active = well fitted falling curve with a large enough effect; inconclusive = small, poorly fitted or top-dose-only effect; inactive = no such curve, though single readings can be large or run the other way; also: the source files actives as falling curves though it sought activators and does not explain the sign; nearly all actives have a fitted effect of over 65% in size
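Buffer: 100 mM Tris/HCl pH8, 100 mM KCl, 0.05% low protease BSA, 2.5% glycerol, 0.01% Tween-20. ClpP 10 microg/mL final; 20 min RT; delta FRET normalized to ADEP and DMSO controls.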
uPA generation: cell surface uPA generation inhibition | cell surface uPA generation assay, qHTS | Potency, µM (doses to about 38.3 µM), usual class: inhibitors | 0.31% of 330,000 active | AID 540303; active = well fitted inhibition curve with a large enough effect; inconclusive = small, poorly fitted or top-dose-only effect; inactive = no such curve, though single readings can be large or run the other way; tested in mouse RAW 264.7 cells; also: nearly all actives have a fitted effect of over 55% in size
Sfp inh: blocks B. subtilis Sfp PPTase activity; Q9F4F7; Biochemical Sfp PPTase activity, qHTS; Potency, µM, hits mostly inhibitors; 3.5% of 310,000 active; AID 1490;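 also: the enzyme is Sfp with the accession as filed and its product quenches rhodamine fluorescence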
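Compounds were incubated with enzyme (final 15 nM) for 15 min at room temperature before substrate addition started the reaction. Fluorescence at 525 nm excitation, 598 nm emission was recorded immediately and after 30 minutes.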
TCR activator: activators of T cell receptors. primary human leukocytes, anti-CD3, IL-2 HTRF, 48 h. Potency, µM (series often up to 9.22 µM), actives largely listed as activators. 330,000 tested, under 10 active. AID 504894
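HTRF read-out of IL-2 secretion: europium cryptate donor excited at 320nm, d2 acceptor emission at 665nm. Cells were primary human leukocytes incubated 48 hr with compounds and a-CD3 beads, supplying TCR signal only.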
A number is an active result; . = inactive; ? = inconclusive; / = no result shown; ! = not active in a repeat. Most compounds without a hit are left out; they make up all but 4.2% or so of the library. Unless noted, calls follow the shape of the dose curve; as a rule, active = well fitted curve in the direction sought with a large enough effect; inconclusive = small, poorly fitted or top-dose-only effect, or another doubt; inactive = no such curve, though single readings can be large; an effect the other way counts as inactive or inconclusive.

SMILES | ClpP mod | uPA generation | Sfp inh | TCR activator
Cc1ccc(NC(=O)CSc2nnc3[nH]c(=O)cc(-c4ccccc4)n23)cc1Cl | . | / | / | /
Cc1ccc(C(=O)N/N=C/c2cccc(OC(=O)/C=C/c3ccco3)c2)cn1 | / | . | 31.6µM | .
COC1(OC)C(/C=C/c2ccc(C)cc2)C(C#N)(C#N)C1(OC)OC (configuration not stated) | 31.6µM | . | / | .
CCOc1ccc(S(=O)(=O)NCc2ccc(F)cc2)c2cccnc12 | 25.1µM | . | . | .
O=C(O)c1ccc(Nc2nc(-c3cc4ccccc4oc3=O)cs2)cc1O | / | . | 35µM | .
CCC(C)(C)n1nnnc1C(c1ccc(O)c(OC)c1)N1CCN(c2nc3ccccc3s2)CC1 (configuration not stated) | . | . | 40µM | .
COC(=O)Cn1c2ccc(F)cc2c2nc(C)sc21 | . | . | . | .
O=c1cc(-c2ccc(F)cc2)nc(SCc2nc(-c3ccccc3Cl)no2)[nH]1 | . | / | / | /
CN(CCN1CCOCC1)C(=O)c1cc(COc2ccc(F)c(F)c2)on1 | . | . | . | .
CCN1C(=O)[C@H]2[C@@H](c3ccc(C(F)(F)F)cc3)N[C@]3(CCCN(Cc4ccco4)C3=O)[C@H]2C1=O | . | / | / | /
CCC(Sc1nc2cc(OC)c(OC)cc2c(=O)n1CCc1ccc(Cl)cc1)C(=O)NCCOC (configuration not stated) | . | / | / | /
COc1ccc(OC)c(C2=NOC(C(=O)NCc3cccnc3)C2)c1 (configuration not stated) | . | . | . | .
CCc1ccc(NC(=O)C2CCC(CNS(=O)(=O)c3cccs3)CC2)cc1 (configuration not stated) | . | / | / | /
CN(C)CCCN1c2ccccc2Sc2ccc(Cl)cc21 | . | ? | 79.4µM! | .
Cc1nc2ccc(NC(=S)NCCCO)cc2nc1C | / | . | 56µM | .
CCCN1CNc2c(c(=O)[nH]c(=S)n2CCc2ccc(OCC)c(OCC)c2)C1 | . | / | / | /
CC(NC(=O)C1=CC=CN2CCS(=O)(=O)N=C12)c1ccc(Cl)cc1Cl (configuration not stated) | 25.1µM | . | / | .
COc1ccccc1NC(=O)C1=C(C)Nc2nnnn2C1c1ccc(C(F)(F)F)cc1 (configuration not stated) | . | / | / | /
COC(=O)c1c(NC(=O)CCCC(=O)O)sc(C)c1C | . | . | . | .
O=C(CSc1nnc(SCc2ccccc2)s1)N/N=C/C=C\c1ccco1 | . | . | 11µM | .
Cc1ccc(C(O)(COC(=O)C(C)C)COC(=O)C(C)C)c(O)c1 | . | ? | 79µM | .
COc1ccccc1NC(=O)CCCNC(=O)Cn1cnc2sc(C)c(C)c2c1=O | 28µM | . | . | .
CN1CCN(C(=S)NC(=O)c2ccc(S(=O)(=O)N3CCOCC3)cc2)CC1 | . | . | 45µM | .
S=C(Nc1cccc(Cl)c1)Nc1ccccc1Oc1ccccc1 | . | . | . | .
COc1cc(OC)c2c(-c3cccc(-c4ccoc4)c3)cc(=O)oc2c1 | . | 10µM | / | .
SMILES | ClpP mod | uPA generation | Sfp inh | TCR activator
COc1cccc(CN(C)Cc2cc(=O)oc3cc(O)c(Cl)cc23)c1 | . | . | 79µM | .
COc1ccc2c(c1)C1(Nc3ccccc3-c3nc4ccccc4n31)C(=O)N2 (configuration not stated) | . | . | . | .
Cc1sc2nc(CSc3nnnn3-c3ccc(Cl)cc3)[nH]c(=O)c2c1C | . | . | 79.4µM | .
C=CC[n+]1c(-c2ccc(C)cc2)csc1Nc1ccc(NC(C)=O)cc1 | . | 7.1µM | . | .
CSc1ncccc1C(=O)N(C)CC(=O)Nc1cccc(F)c1 | . | . | . | .
COc1ccc(C(=O)N(Cc2ccc(C(C)C)cc2)C2CCS(=O)(=O)C2)cc1 (configuration not stated) | . | / | / | /
C=CCSc1nc2c(c(=O)[nH]1)C(c1ccccc1)C(C#N)=C(N)O2 (configuration not stated) | . | . | . | .
COc1ccc(OC)c(NC(=O)CSc2nnc(-c3ccco3)n2-c2ccc(C(=O)O)cc2)c1 | . | . | 56.2µM | .
COc1ccc(C2=Nc3ccccc3N(CC(=O)Nc3cccc(C(C)=O)c3)C(=O)C2)cc1 | . | / | / | /
Cn1c(=O)c2[nH]c(CN(Cc3ccccc3)Cc3ccccc3)nc2n(C)c1=O | . | . | . | .
Cc1cccc(C)c1Nc1nnc(SCC(=O)c2ccc3c(c2)NC(=O)CO3)s1 | 35µM | . | . | .
O=C(NCCCN1CCCC1=O)c1cccc(S(=O)(=O)N2CCN(c3ccccc3)CC2)c1 | 16µM | . | . | .
COc1ccc(C(=O)N2CCC(c3ccccc3)CC2)c(OC)c1OC | / | . | . | .
Cc1nc(S(=O)(=O)c2ccc(Cl)cc2)c(NCc2ccccc2)o1 | . | . | . | .
C=CCn1c(O)c(N=NC(=S)Nc2ccc(OC)c(Cl)c2)c2ccccc21 | . | . | 1.78µM | .
COc1ccc(-n2ccnc(NCc3ccccc3OC)c2=O)cc1 | . | / | / | /
COc1c(O)cc2c(c1O)C1OC(CO)C(O)[C@H](O)[C@H]1OC2=O (some centres not stated) | / | / | . | /
Cn1nnc(NC(=S)NC(=O)c2cc3ccccc3o2)n1 | . | . | 50µM | .
CC(=O)Nc1cc(NC(C)=O)ncn1 | / | . | . | .
CCCc1nnc(NC(=O)c2cc(=O)c3cc(C)c(C)cc3o2)s1 | . | / | / | /
CCOc1ccccc1CNC(=O)c1cnc2sc(N(CC)CC)nn2c1=O | 8.91µM | / | / | /
COc1ccc(N2C(=O)c3ccccc3NC2c2ccc(OC)c(CSc3ccccn3)c2)cc1 (configuration not stated) | 25µM | . | . | /
Cn1ccc(C(=O)Nc2sc3c(c2C(N)=O)CCCCC3)n1 | . | . | 32µM | /
Cc1ccc2nc(SCC(=O)OCc3ccccc3)nc(=O)n2c1 | 28.2µM | . | / | .
COc1cc(OC)c(-c2c3cc(O)c(=O)cc-3oc3cc(O)c(O)cc23)cc1OC | . | . | 16µM | .
SMILES | ClpP mod | uPA generation | Sfp inh | TCR activator
CCOc1ccccc1CNC(=O)c1cc2oc3ccccc3c2n1C | 20µM | . | . | .
COc1cc2c(cc1OC)C1O[C@](CCCCN3C(=O)c4ccccc4C3=O)(C2)Oc2c1c(=O)oc1ccccc21 | / | / | . | /
Cc1ccc2nc(-c3ccc(NC(=O)C(C)N4C(=O)c5ccccc5C4=O)cc3)sc2c1 (configuration not stated) | 25µM | . | . | .
CCCOc1ccc(C(=O)NCCC(=O)NCCCC(=O)O)cc1 | / | . | . | .
COc1ccc(NC(=O)CS(=O)(=O)c2cn(CC(=O)N3CCOCC3)c3ccccc23)cc1OC | . | . | 56µM | .
Cc1ccc(NC(=O)C2=C(c3ccccc3)S(=O)(=O)CCS2(=O)=O)cc1 | / | . | 16µM | .
COc1cccc(CN2CCN(C(=O)c3cccc(OC)c3)CC2)c1 | . | . | 79µM | .
O=C(COC(=O)Cc1n[nH]c(=O)c2ccccc12)Nc1ccc(Cl)cn1 | . | . | / | .
CS(=O)(=O)Nc1ccccc1C(=O)NC1CC2CCC1C2 (configuration not stated) | 35µM | / | . | .
c1ccc(C[n+]2csc3ccccc32)cc1 | . | / | 18µM | /
CCN1CC(CN(C)Cc2nc(-c3ccc(C(F)(F)F)cc3)oc2C)CC1=O (configuration not stated) | / | . | . | .
O=C(CSc1ccc(-c2ccccn2)nn1)N1CCCC1 | . | . | 45µM | .
COc1cc2[nH]c3c(Cl)ncnc3c2cc1OC | ? | ? | . | .
COc1ccc(-c2sc3ccc(N4CCOCC4)cc3c2C#CC2(O)CCCCC2)cc1 | 25.1µM | . | / | .

Screens: PubChem BioAssay, National Center for Advancing Translational Sciences (NCATS)
